{"source": "PubChem BioAssay AID1159580", "about": "(chemical genetic matrix, 2015)", "test": "chemical genetic growth profiling, strain panel (AID 1159580);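 note: tested at 20 µM; growth read once vehicle control cultures reached saturation at 30 °C; 1 = growth at the plate median or of vehicle wells; lower values mean less growth of the strain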", "details": "S. cerevisiae deletion strains, growth OD", "note": "“And” between values parts separate entries of the source, which are not always exact repeats. Identical values can stand only once. The whole screen tested about 5,500 compounds, of which about 2,000 (36%) were called active. Not shown: some 18% with an inconclusive outcome. This is one part of the list. Values without a mark were called inactive. Cut-off read from the data, not from the text of the source: active = normalized growth mostly below about 0.91 (no sharp cut-off); inconclusive = no clear call, values can overlap the other calls; inactive = mostly above about 0.92."}
{"compound": "COC(=O)c1c(C)cc(OC)cc1O", "values": [{"measurement": "normalized growth", "setting": "locus YAL013W, strain DEP1, active compounds read low", "result": 1.02}, {"measurement": "normalized growth", "setting": "locus YAL021C, strain ccr4, active compounds read low", "result": 1.02}, {"measurement": "normalized growth", "setting": "locus YAL026C, strain drs2, active compounds read low", "result": 0.984}, {"measurement": "normalized growth", "setting": "locus YAL030W, strain snc1, active compounds read low", "result": 0.971}, {"measurement": "normalized growth", "setting": "locus YBL061C, strain skt5, active compounds read low", "result": 0.988}, {"measurement": "normalized growth", "setting": "locus YBR009C, strain hhf1, active compounds read low", "result": 0.978}, {"measurement": "normalized growth", "setting": "locus YBR021W, strain FUR4, active compounds read low", "result": 1.02}, {"measurement": "normalized growth", "setting": "locus YBR023C, strain chs3, active compounds read low", "result": 0.973}, {"measurement": "normalized growth", "setting": "locus YBR171W, strain sec66, active compounds read low", "result": 0.961}, {"measurement": "normalized growth", "setting": "locus YBR229C, strain ROT2, active compounds read low", "result": 0.996}, {"measurement": "normalized growth", "setting": "locus YBR231C, strain swc5, active compounds read low", "result": 0.978}, {"measurement": "normalized growth", "setting": "locus YBR279W, strain paf1, active compounds read low", "result": 0.988}, {"measurement": "normalized growth", "setting": "locus YCL011C, strain gbp2, active compounds read low", "result": 0.969}, {"measurement": "normalized growth", "setting": "locus YCL016C, strain dcc1, active compounds read low", "result": 0.966}, {"measurement": "normalized growth", "setting": "locus YCL029C, strain bik1, active compounds read low", "result": 0.976}, {"measurement": "normalized growth", "setting": "locus YCL069W, strain vba3, active compounds read low", "result": 0.989}, {"measurement": "normalized growth", "setting": "locus YCR088W, strain abp1, active compounds read low", "result": 0.971}, {"measurement": "normalized growth", "setting": "locus YDL005C, strain med2, active compounds read low", "result": 0.985}, {"measurement": "normalized growth", "setting": "locus YDL035C, strain GPR1, active compounds read low", "result": 1}, {"measurement": "normalized growth", "setting": "locus YDL040C, strain nat1, active compounds read low", "result": 0.98}, {"measurement": "normalized growth", "setting": "locus YDL074C, strain BRE1, active compounds read low", "result": 1.02}, {"measurement": "normalized growth", "setting": "locus YDL101C, strain DUN1, active compounds read low", "result": 1}, {"measurement": "normalized growth", "setting": "locus YDL134C, strain PPH21, active compounds read low", "result": 1}, {"measurement": "normalized growth", "setting": "locus YDL185W, strain tfp1, active compounds read low", "result": 0.987}, {"measurement": "normalized growth", "setting": "locus YDL192W, strain arf1, active compounds read low", "result": 0.985}, {"measurement": "normalized growth", "setting": "locus YDR001C, strain nth1, active compounds read low", "result": 0.983}, {"measurement": "normalized growth", "setting": "locus YDR069C, strain doa4, active compounds read low", "result": 0.98}, {"measurement": "normalized growth", "setting": "locus YDR101C, strain arx1, active compounds read low", "result": 0.954}, {"measurement": "normalized growth", "setting": "locus YDR137W, strain rgp1, active compounds read low", "result": 1.01}, {"measurement": "normalized growth", "setting": "locus YDR150W, strain NUM1, active compounds read low", "result": 0.989}, {"measurement": "normalized growth", "setting": "locus YDR159W, strain sac3, active compounds read low", "result": 0.953}, {"measurement": "normalized growth", "setting": "locus YDR162C, strain NBP2, active compounds read low", "result": 0.997}, {"measurement": "normalized growth", "setting": "locus YDR195W, strain ref2", "result": 1.03}, {"measurement": "normalized growth", "setting": "locus YDR297W, strain sur2, active compounds read low", "result": 0.984}, {"measurement": "normalized growth", "setting": "locus YDR318W, strain mcm21, active compounds read low", "result": 0.962}, {"measurement": "normalized growth", "setting": "locus YDR334W, strain swr1, active compounds read low", "result": 0.984}, {"measurement": "normalized growth", "setting": "locus YDR335W, strain msn5, active compounds read low", "result": 0.994}, {"measurement": "normalized growth", "setting": "locus YDR388W, active compounds read low", "result": 0.986}, {"measurement": "normalized growth", "setting": "locus YDR392W, strain spt3, active compounds read low", "result": 0.913}, {"measurement": "normalized growth", "setting": "locus YDR502C, strain sam2, active compounds read low", "result": 0.962}, {"measurement": "normalized growth", "setting": "locus YEL003W, strain gim4, active compounds read low", "result": 0.975}, {"measurement": "normalized growth", "setting": "locus YEL037C, strain rad23, active compounds read low", "result": 0.991}, {"measurement": "normalized growth", "setting": "locus YEL061C, strain CIN8 (second series), active compounds read low", "result": 0.98}, {"measurement": "normalized growth", "setting": "locus YEL061C, strain CIN8, active compounds read low", "result": 0.989}, {"measurement": "normalized growth", "setting": "locus YER015W, strain faa2, active compounds read low", "result": 0.98}, {"measurement": "normalized growth", "setting": "locus YER016W, strain bim1, active compounds read low", "result": 0.984}, {"measurement": "normalized growth", "setting": "locus YER110C, active compounds read low", "result": 0.947}, {"measurement": "normalized growth", "setting": "locus YER111C, strain swi4, active compounds read low", "result": 0.966}, {"measurement": "normalized growth", "setting": "locus YER155C, strain BEM2 (second series), active compounds read low", "result": "0.858 (active)"}, {"measurement": "normalized growth", "setting": "locus YER155C, strain BEM2, active compounds read low", "result": 0.994}, {"measurement": "normalized growth", "setting": "locus YER167W, strain BCK2, active compounds read low", "result": 0.993}, {"measurement": "normalized growth", "setting": "locus YFR010W, strain ubp6, active compounds read low", "result": 0.992}, {"measurement": "normalized growth", "setting": "locus YGL078C, strain dbp3, active compounds read low", "result": 0.993}, {"measurement": "normalized growth", "setting": "locus YGL086W, strain mad1, active compounds read low", "result": 0.988}, {"measurement": "normalized growth", "setting": "locus YGL167C, strain pmr1, active compounds read low", "result": 0.977}, {"measurement": "normalized growth", "setting": "locus YGL173C, strain kem1, active compounds read low", "result": 0.971}, {"measurement": "normalized growth", "setting": "locus YGL227W, strain vid30, active compounds read low", "result": 0.969}, {"measurement": "normalized growth", "setting": "locus YGL240W, strain doc1, active compounds read low", "result": 0.938}, {"measurement": "normalized growth", "setting": "locus YGL248W, strain PDE1, active compounds read low", "result": 0.997}, {"measurement": "normalized growth", "setting": "locus YGL253W, strain hxk2, active compounds read low", "result": 0.979}, {"measurement": "normalized growth", "setting": "locus YGR078C, strain PAC10, active compounds read low", "result": 0.984}, {"measurement": "normalized growth", "setting": "locus YGR135W, strain pre9, active compounds read low", "result": 0.962}, {"measurement": "normalized growth", "setting": "locus YGR229C, strain SMI1, active compounds read low", "result": 1.03}, {"measurement": "normalized growth", "setting": "locus YGR252W, strain gcn5, active compounds read low", "result": 1.02}, {"measurement": "normalized growth", "setting": "locus YHR013C, strain ard1, active compounds read low", "result": 1.02}, {"measurement": "normalized growth", "setting": "locus YHR027C, strain rpn1, active compounds read low", "result": 0.997}, {"measurement": "normalized growth", "setting": "locus YHR030C, strain SLT2, active compounds read low", "result": "0.993 and 1.04"}, {"measurement": "normalized growth", "setting": "locus YHR079C, strain IRE1 (second series), active compounds read low", "result": 0.961}, {"measurement": "normalized growth", "setting": "locus YHR079C, strain IRE1, active compounds read low", "result": 1.02}, {"measurement": "normalized growth", "setting": "locus YHR094C, strain hxt1, active compounds read low", "result": 0.99}, {"measurement": "normalized growth", "setting": "locus YHR129C, strain ARP1, active compounds read low", "result": 0.999}, {"measurement": "normalized growth", "setting": "locus YHR142W, strain chs7, active compounds read low", "result": 0.954}, {"measurement": "normalized growth", "setting": "locus YHR200W, strain rpn10, active compounds read low", "result": 0.965}, {"measurement": "normalized growth", "setting": "locus YIL066C, strain RNR3, active compounds read low", "result": 1}, {"measurement": "normalized growth", "setting": "locus YIL073C, strain SPO22, active compounds read low", "result": 0.991}, {"measurement": "normalized growth", "setting": "locus YIL125W, strain kgd1, active compounds read low", "result": 0.984}, {"measurement": "normalized growth", "setting": "locus YIR030C, strain dcg1, active compounds read low", "result": 0.972}, {"measurement": "normalized growth", "setting": "locus YJL092W, strain hpr5, active compounds read low", "result": 0.978}, {"measurement": "normalized growth", "setting": "locus YJL095W, strain BCK1 (second series), active compounds read low", "result": 0.996}, {"measurement": "normalized growth", "setting": "locus YJL095W, strain BCK1, active compounds read low", "result": "0.971 and 1.02"}, {"measurement": "normalized growth", "setting": "locus YJL115W, strain asf1, active compounds read low", "result": 0.987}, {"measurement": "normalized growth", "setting": "locus YJL129C, strain trk1, active compounds read low", "result": 0.965}, {"measurement": "normalized growth", "setting": "locus YJL134W, strain LCB3, active compounds read low", "result": 0.999}, {"measurement": "normalized growth", "setting": "locus YJL154C, strain vps35, active compounds read low", "result": 0.98}, {"measurement": "normalized growth", "setting": "locus YJL164C, strain tpk1, active compounds read low", "result": 0.969}, {"measurement": "normalized growth", "setting": "locus YJL166W, strain qcr8, active compounds read low", "result": 0.972}, {"measurement": "normalized growth", "setting": "locus YJL168C, strain set2, active compounds read low", "result": 0.986}, {"measurement": "normalized growth", "setting": "locus YJL187C, strain SWE1 (second series), active compounds read low", "result": 0.998}, {"measurement": "normalized growth", "setting": "locus YJL187C, strain SWE1, active compounds read low", "result": 0.982}, {"measurement": "normalized growth", "setting": "locus YJR043C, strain POL32, active compounds read low", "result": 0.966}, {"measurement": "normalized growth", "setting": "locus YJR066W, strain TOR1, active compounds read low", "result": 0.965}]}
